# Hit rate of the full screen: of about 310,000 compounds, about 14,000 (4.5%) showed an effect of 50% or more. Effects have a minus sign here. Shown is part of a subset that was picked to be rich in strong results.
# Biological target: human ether-à-go-go-related gene (hERG) potassium channel (human, UniProt Q12809)
# Assay: primary screen, population patch clamp on CHO cells stably expressing hERG; higher = less effect of the substance
# 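Note: peak tail current of the secondary pulse compared with the same well before compound.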
# human ether-à-go-go-related gene (hERG) potassium channel, sequence (Q12809 whole entry, looked up): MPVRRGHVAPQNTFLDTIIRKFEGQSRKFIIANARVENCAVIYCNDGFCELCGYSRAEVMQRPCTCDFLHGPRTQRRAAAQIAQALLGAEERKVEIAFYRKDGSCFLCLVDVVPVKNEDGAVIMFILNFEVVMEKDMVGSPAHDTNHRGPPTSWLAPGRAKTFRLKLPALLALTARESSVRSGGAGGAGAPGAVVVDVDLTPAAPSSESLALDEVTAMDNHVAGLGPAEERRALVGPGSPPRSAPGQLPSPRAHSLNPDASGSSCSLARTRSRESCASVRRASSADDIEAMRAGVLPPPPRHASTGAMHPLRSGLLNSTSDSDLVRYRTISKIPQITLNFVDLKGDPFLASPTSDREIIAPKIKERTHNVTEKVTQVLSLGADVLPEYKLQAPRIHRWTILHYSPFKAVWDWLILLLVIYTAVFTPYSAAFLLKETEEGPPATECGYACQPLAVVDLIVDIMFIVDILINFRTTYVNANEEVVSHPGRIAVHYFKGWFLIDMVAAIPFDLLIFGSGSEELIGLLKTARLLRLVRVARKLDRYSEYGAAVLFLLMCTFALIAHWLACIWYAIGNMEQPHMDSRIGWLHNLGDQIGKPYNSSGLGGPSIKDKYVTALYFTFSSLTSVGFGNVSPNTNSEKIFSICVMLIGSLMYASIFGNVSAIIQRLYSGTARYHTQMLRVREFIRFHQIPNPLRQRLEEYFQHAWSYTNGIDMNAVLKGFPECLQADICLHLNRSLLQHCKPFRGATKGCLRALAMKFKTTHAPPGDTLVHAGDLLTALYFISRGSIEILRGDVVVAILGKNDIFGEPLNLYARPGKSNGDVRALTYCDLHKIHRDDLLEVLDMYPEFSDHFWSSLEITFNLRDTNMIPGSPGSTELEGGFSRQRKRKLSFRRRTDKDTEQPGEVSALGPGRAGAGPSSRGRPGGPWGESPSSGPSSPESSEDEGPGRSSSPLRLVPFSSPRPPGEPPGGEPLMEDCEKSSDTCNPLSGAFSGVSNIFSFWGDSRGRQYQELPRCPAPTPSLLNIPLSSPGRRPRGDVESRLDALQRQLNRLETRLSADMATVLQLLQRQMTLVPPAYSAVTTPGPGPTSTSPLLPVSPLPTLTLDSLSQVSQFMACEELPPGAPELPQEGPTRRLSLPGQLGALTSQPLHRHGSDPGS
row,SMILES,"hERG current change (%, negative = inhibition) at 10uM"
1,O=C(/C=C/c1ccco1)NCC1(c2ccccc2)CCCC1,-4.49%
2,O=C(/C=C\c1ccccc1)NCC(=O)N/N=C/c1ccc(O)cc1O,9.48%
3,CCC(C)(C)n1c(=O)[nH]c2c(c1=O)CCC2,6.59%
4,Br.COc1ccc(-c2nc3n(c2C)CCC3)cc1,-6.52%
5,COc1cc(/C=N/NC(=S)NCCN2CCOCC2)cc(OC)c1O,12.7%
6,Cc1ccc(NC(=O)C(=O)NNC(=O)c2ccccc2C)cc1Cl,-5.32%
7,CC(=O)c1cccc(NC(=S)NC(=O)c2ccccc2Br)c1,10.9%
8,CCOc1ccc(NC(=S)N2CCC(C(O)(c3ccccc3)c3ccccc3)CC2)cc1,-13%
9,COc1ccc(C(=O)C2CCCN(C(=O)c3cc(C(C)C)no3)C2)cc1F (stereo not drawn),-56.9%
10,CN(C)S(=O)(=O)c1ccc(C(=O)Nc2nnc(-c3ccco3)o2)cc1,12.4%
11,O=C(Nc1cccnc1Cl)c1cc2ccccc2o1,6.92%
12,CCn1c(SCc2nc(-c3ccc(Cl)cc3)no2)nnc1-c1ccco1,-62%
13,COC(=O)CSc1[nH]c2ccc(Br)cc2c1[N+](=O)[O-],16.7%
14,CC(C(=O)Nc1nccs1)N1C(=O)c2ccccc2S1(=O)=O (stereo not drawn),11.5%
15,C=CCc1ccc(OCC(O)CN2CCN(c3ccccc3OC)CC2)c(OC)c1.Cl (stereo not drawn),-16.2%
16,CN(c1ccccc1C(=O)Nc1cccc(Br)c1)S(=O)(=O)c1ccccc1,-5.01%
17,CN1C(=O)/C(=C2\SC(=S)N(C(CCC(=O)O)C(=O)O)C2=O)c2ccccc21 (stereo not drawn),13%
18,CCOC(=O)C1CCCN(S(=O)(=O)c2ccc3c(c2)CC(C)N3C(=O)C2CC2)C1 (stereo not drawn),9.65%
19,CC12CCC(C(=O)N3CCCCCC3)(OC1=O)C2(C)C (stereo not drawn),13.1%
20,CCOC(=O)C1CCN(CCC(=O)Nc2ccc(C)cc2)CC1,-32.4%
21,Cc1ccccc1C1c2[nH]c3ccccc3c2C[C@H]2C(=O)N(c3ccccc3C(=O)NCCCN3CCOCC3)C(=O)N12 (stereo partly drawn),-21.3%

row,SMILES,"hERG current change (%, negative = inhibition) at 10uM"
1,OCCC1CN(CC#Cc2ccccc2)CCN1Cc1ccccc1F (stereo not drawn),-7.93%
2,CC(=O)N1CCN(C2=NC(=O)/C(=C\c3cccs3)S2)CC1,-37.1%
3,O=C(COC(=O)c1ncc(Cl)c(Cl)c1Cl)NCc1ccccc1,2.42%
4,Cc1oc2c(C)c3oc(=O)c(CCC(=O)NCCCN4CCOCC4)c(C)c3cc2c1C,-6.99%
5,CCOC(=O)c1[nH]c(C)c(C(=O)OCC(=O)N(C)C2CCS(=O)(=O)C2)c1C (stereo not drawn),29%
6,CC(C)OCCCn1c(=O)c2ccccc2n2c(CCC(=O)N3CCN(c4ccccn4)CC3)nnc12,-71.1%
7,O=[N+]([O-])c1ccc(-c2ccc(S(=O)(=O)N3CCOCC3)cc2)cc1,-29.8%
8,CC(=O)NC(CC(=O)Nc1nc(-c2ccccc2)c(C(C)=O)s1)c1ccccc1 (stereo not drawn),-44.4%
9,Cc1ccccc1NC(=S)N(CCN1CCOCC1)Cc1ccccc1F,30.1%
10,S=C(Nc1ccc2nc(-c3ccccn3)c(-c3ccccn3)nc2c1)N1CCOCC1,-69.6%
11,Cc1ccc2[nH]c3c(=O)n(Cc4ccncc4)cnc3c2c1,4.77%
12,C[C@]12CC[C@@H](O)C[C@@H]1CC[C@@H]1[C@@H]2CC[C@]2(C)[C@@H](O)CC[C@@H]12,19.8%
13,CSc1sc(C)cc1/C=N/O,6.46%
14,CC(C)OC(=O)Nc1ccc2c(c1)N(C(=O)CCN(C)C)c1ccccc1CC2.Cl,-20.8%
15,O=C(CSC(=S)N1CCOCC1)Nc1nccs1,-1.54%
16,CCN1CCN(C(c2cccs2)C(C)NC(=S)Nc2cc(C)ccc2C)CC1 (stereo not drawn),-68.5%
17,C=CCNC(=S)NCC1COc2ccccc2O1 (stereo not drawn),19.6%
18,CC(C)(C)OC(=O)N1CC(O)CC1C(=O)OCC(=O)c1ccccc1 (stereo not drawn),5.86%
19,Oc1ccccc1-c1nc(NCc2ccco2)c2ccccc2n1,1.8%
20,COc1cc(Cl)c([C@@H]2C[C@H]3CN(c4ccccc4)C(=O)[C@]34CCCN24)cc1OC,-70.9%
21,CC(=O)Nc1ccc2c(c1)nc(CCN1CCN(c3ccccn3)CC1)n2C,18.6%

row,SMILES,"hERG current change (%, negative = inhibition) at 10uM"
1,Cc1occc1-c1nnc(SCC(=O)c2ccc(Cl)cc2)n1CC1CCCO1 (stereo not drawn),-65.1%
2,CCN(CC)C(=O)C1CCCN(c2ccccc2[N+](=O)[O-])C1 (stereo not drawn),-1.67%
3,O=C(Cc1n[nH]c(=O)c2ccccc12)Nc1cccc(S(=O)(=O)N2CCCCCC2)c1,-57.8%
4,COc1ccc2ccccc2c1CNCCc1ccccc1.Cl,-53.1%
5,COc1ccc(CN2C(=O)c3oc4ccccc4c(=O)c3C2c2ccc(O)c(OC)c2)cc1 (stereo not drawn),4.88%
6,NCCNc1ccc2nnnn2n1,38.7%
7,Cc1ccccc1CCN1CCCC(CN(C)C(=O)C(=O)c2ccco2)C1 (stereo not drawn),-70.1%
8,CCOC(=O)C1CCN(C(=O)CN(c2ccc3c(c2)OCCO3)S(=O)(=O)c2ccccc2)CC1,-53.1%
9,COc1ccc(N2CCN(CCCNC(=O)Nc3ccccc3)CC2)cc1,-64.5%
10,CCc1ccc(-c2cc(C)no2)cc1S(=O)(=O)N1CCN(c2ccc(C(C)=O)cc2)CC1,-4.32%
11,COc1ccc(-c2[nH]ncc2CN(C)CCN2CCOCC2)cc1F,16.6%
12,COc1ccccc1C(=O)N/C(=C\c1ccccc1)C(=O)NCc1ccco1,-38.1%
13,COc1ccc(S(=O)(=O)Nc2cc(C(C)C)c(O)cc2C)cc1,-2.38%
14,Cc1cccc(CCNCc2cc3cccc(C)c3[nH]c2=O)c1,-64.1%
15,O=C(NCCc1ccccc1)c1ccccc1Cl,3.33%
16,CCCC(=O)N1CCN(c2nc3ccc(CC)cc3s2)CC1,-23.4%
17,Cc1ccc(-c2nc3ccccc3o2)cc1NC(=O)Cc1cccs1,18.7%
18,CN(C)c1ccc(/C=N/NC(=O)CCC(=O)NCc2ccccc2)cc1,11.3%
19,Cc1cc(NC(=O)COc2cccc(Oc3ccccc3)c2)no1,13.5%
20,CCN(CC(=O)NCc1ccc(Cl)cc1)C(=O)c1cc2ccccc2o1,-32.2%
21,Cc1cc(C(C)(C)C)ccc1OCCN(C)C,-7.47%

row,SMILES,"hERG current change (%, negative = inhibition) at 10uM"
1,CN1CCc2c(sc3c2C(=O)NC(c2ccc4c(c2)OCO4)N3)C1 (stereo not drawn),-16.5%
2,CCn1c(SCC(=O)OC)nnc1C1CCCCC1,6.57%
3,CCC(C(=O)NCCCN(CC)Cc1ccccc1)n1nc(C)c2sc3ccccc3c2c1=O (stereo not drawn),-68.1%
4,CCCCCn1nc(C(=O)N(CC(C)C)c2c(N)n(CCCC)c(=O)[nH]c2=O)c2ccccc2c1=O,-76.6%
5,CCOC(=O)N1CCC(NC(=O)CCC(=O)c2ccccc2)CC1,10.8%
6,O=C(NCc1ccco1)/C(=C\c1cccs1)NC(=O)c1cccs1,6.26%
7,C[N+]1(CC(=O)NNc2c3ccccc3nc3ccccc23)CCOCC1.[Br-],3.64%
8,Cc1cc(C(C)(C)C)ccc1OCCCCN1CCCC1,-40%
9,CCOC(=O)N1CCN(C(=O)CCC2CCCC2)CC1,9.89%
10,NC(=O)[C@H]1CC2(CC(c3cccc(NC(=O)CC(c4ccccc4)c4ccccc4)c3)=NO2)CN1C(=O)C(c1ccccc1)c1ccccc1 (stereo partly drawn),8.82%
11,CNc1ccccc1C(C)(C)c1cc(C)[nH]n1,22.6%
12,N#Cc1nc(Cc2cccc3ccccc23)oc1NCCN1CCOCC1,-20.3%
13,COc1ccc(CCNC(=O)/C(=C/c2cccnc2)NC(=O)c2ccccc2)cc1,-47.2%
14,CCCC(=O)N/C(N)=N/c1nc(C)c2cc(C)ccc2n1,-23.8%
15,O=C(CCC1CC(=O)Nc2ccccc21)NCc1ccc(F)cc1 (stereo not drawn),-17.6%
16,C=C(C)c1cccc(C(C)(C)NC(=O)N2CCN(C/C=C/c3ccccc3)CC2)c1,-62.9%
17,CCCCCCn1cc(C(=O)O)c(=O)c2cc(F)c(N3CCCCC3)cc21,5.7%
18,CCOc1ccc(C(C)NC(=O)c2ccccc2OCc2c(C)noc2C)cc1OCC (stereo not drawn),-23.8%
19,O=C(CCS(=O)(=O)c1ccc(Cl)cc1)N1CCN(c2ccccc2F)CC1,-12.2%
20,CCN1CCN(Cc2nc(N)nc(Nc3ccc(C)c(C)c3)n2)CC1,-65.8%
21,Cc1ccc(-c2nn3c(C)nnc3c3ccccc23)cc1S(=O)(=O)NCc1ccccc1,-29.5%
